In all, about 1,200 compounds went through this assay and about 480 (40%) were called active. The rule behind the calls is not given here. The set was probably picked from earlier hits. Not all results are given here. Entries with a potency or affinity are not part of this list.
Experiment: viability loss in human hepatoma cells – cell-based, CellTiter-Glo luminescence, cherry-pick, set 2, cytotoxicity control, dose response (AID 743395)
Settings: HepG2 viability, CellTiter-Glo ATP luminescence, 72 h; series mostly up to 26 µM

Compound | outcome
CCOC(=O)N1CCN(C(=O)C2CCC(=O)N(CCCN3CCCC3=O)C2)CC1 (configuration not stated) | inactive
COc1ccccc1NS(=O)(=O)c1ccc(C)c(C(=O)Nc2cc(C)on2)c1 | inactive
COc1ccc(Cl)cc1C(=O)NNC(=O)CCNS(=O)(=O)c1ccccc1 | inactive
COC(=O)c1ccc(CS(=O)(=O)c2ccc(F)cc2)o1 | inactive
Nc1[nH]nc2ncc3cc4ccccc4nc3c12 | inactive
Clc1cccc(-c2ccc(C=Nc3ccc(N4CCOCC4)cc3)o2)c1Cl | inactive
COC(=O)COc1cccc2c(=O)n(CC(=O)NCc3ccccc3)ccc12 | inactive
O=C(CN1CCOc2ccccc21)NCc1ccc(Cl)cc1 | inactive
O=C(N/N=C/c1cccs1)c1cccc(NC(=O)c2ccccc2Cl)c1 | inactive
O=C(c1ccc(S(=O)(=O)NCC2CCCO2)cc1)N1CCN(c2cccc(Cl)c2)CC1 (configuration not stated) | inactive
O=C(CSc1nc2nn(-c3ccccc3)c(=O)c-2c2n1CCCCC2)Nc1ccc(OC(F)F)cc1 | inactive
Cc1ccc(-c2cccc(-c3cc(=O)oc4ccc(C(C)(C)C)cc34)c2)cc1 | inactive
COc1ccc(-c2c(C)cc3oc(=O)cc(-c4ccccc4)c3c2C)cc1OC | inactive
COc1cc(OC)c2c(-c3cccc(-c4ccc(OC)c(F)c4)c3)cc(=O)oc2c1 | inactive
COc1cc(OC)c2c(-c3cccc(-c4ccc(OC)c(OC)c4)c3)cc(=O)oc2c1 | inactive
CN1C(=O)c2cccc3c(N)ccc(c23)C1=O | inactive
CC1Cc2nc(SCC(=O)N3CCOCC3)n(-c3ccccc3)c(=O)c2S1 (configuration not stated) | inactive
COc1cc(/C=C(\CC(=O)O)c2nc3ccccc3s2)ccc1OCC(=O)Nc1ccccc1F | inactive
CC(=O)Nc1ccc(-c2csc(NC(=O)CN3C(=O)NC4(CCCC4)C3=O)n2)cc1 | inactive
CC(C)(C)c1ccccc1NC(=O)CN1C(=O)NC2(CCCCCC2)C1=O | inactive
O=C(NC1CCN(Cc2ccccc2)CC1)c1cc(S(=O)(=O)N2CCOCC2)ccc1Cl | inactive
Cn1c(CC(=O)NN)c(Sc2ccccc2)c2ccccc21 | inactive
COc1cc(/C=C(\C#N)C(=O)c2c[nH]c3ccccc23)cc(OC)c1O | inactive
CCCOc1cc(N(CC)CC)ccc1/C=C(/C#N)c1nc2ccc(C)cc2[nH]1 | inactive
O=C(Nc1ccn(CCCNC2CCN(Cc3ccccc3)CC2)c(=O)n1)OCc1ccccc1 | inactive

Compound | outcome
Clc1ccc(N(CC2CO2)CC2CO2)cc1 (configuration not stated) | inactive
CC1=C(C(=O)N(C)C)CC(CC(=O)NCc2cccc3ccccc23)C(=O)N1CCCN1CCCC1=O (configuration not stated) | inactive
Cc1cccc(NC(=O)CN2CCN(C(=O)CN3C(=O)NC4(CC(C)CC(C)(C)C4)C3=O)CC2)c1C (configuration not stated) | inactive
COc1ccc2c(c1)C(O)C(CO)C(C(=O)O)C2 (configuration not stated) | inactive
CCOc1ccc2c(c1)C(C)=CC(C)(C)N2S(=O)(=O)c1ccc(F)cc1 | inactive
COc1ccc(S(=O)(=O)N2CC[C@@H]3[C@@H](CO)N(C)c4ccc(-c5ccc(F)cc5)cc4[C@@H]32)cc1 | inactive
O=C(Cc1ccccn1)NCC[C@H]1CC[C@H](NC(=O)Nc2ccc(C(F)(F)F)cc2)[C@H](CO)O1 | inactive
Fc1ccc2nc(C3CCN(Cc4nc(CC5CC5)no4)CC3)[nH]c2c1 | inactive
N#C/C(=C(/O)c1ccc(Br)s1)c1nc2ccccc2[nH]1 | inactive
Cc1cc2oc(C(=O)NCCc3ccc(S(N)(=O)=O)cc3)c(C)c2cc1C | inactive
CCOC(=O)N1CCN(S(=O)(=O)c2ccc3c(c2)C(C)C(=O)N3)CC1 (configuration not stated) | inactive
COc1ccccc1C1CC(=O)Nc2cc3c(cc21)OCCO3 (configuration not stated) | inactive
CCOc1ccccc1NC(=O)CC1SC(=N)N(c2ccccc2)C1=O (configuration not stated) | inactive
O=S1(=O)c2ccc(Br)cc2N2CCC[C@H]2CN1Cc1ccccc1 | inactive
O=C(CC1Sc2ccccc2NC1=O)NNc1cccc(Cl)c1Cl (configuration not stated) | inactive
CC(=O)OC1CCC2(C)C(=CCC3C2CCC2(C)C3CC3ON=C(C)C32)C1 (configuration not stated) | inactive
Cc1ccc(S(=O)(=O)N2C[C@H]3[C@H]4C(=O)N(C)C(=O)[C@H]4CC(=O)[C@H]3[C@@H]2c2ccccc2F)cc1 | inactive
CCCNC(=O)N1C[C@@H]2[C@H](c3ccccc31)[C@H](CO)N2Cc1ccc(OC)cc1 | inactive
NS(=O)(=O)c1cc(Cl)c(Cl)c(S(N)(=O)=O)c1 | inactive
CC(C)NC(=O)NC(=O)COC(=O)c1ccc(S(=O)(=O)Nc2ccccc2)cc1 | inactive
COc1ccc(CC(=O)NC(c2ccccc2)c2ccc(C)cc2)c(OC)c1 (configuration not stated) | inactive
Cc1cc(-c2ccccc2)nc(N(C)NC(=O)C2CC2)c1S(C)(=O)=O | inactive
O=C(COC(=O)c1cc([N+](=O)[O-])ccc1N1CCOCC1)Nc1c(Cl)cccc1Cl | inactive
COc1ccc(C(=O)c2cc([N+](=O)[O-])ccc2N2CCN(C)CC2)cc1 | inactive
CCc1cccc(NC(=O)COC(=O)c2cc([N+](=O)[O-])ccc2N2CCOCC2)c1 | inactive

Compound | outcome
C[C@@H]1CN([C@H](C)CO)S(=O)(=O)c2ccc(/C=C/c3ccccc3)cc2O[C@H]1CN(C)C(=O)NC1CCCCC1 | inactive
COc1cccc(/C=N/NC(=O)C(=O)N/N=C/c2cccc(OC)c2O)c1O | inactive
C#CCN(C)CCCOc1ccc(Cl)cc1Cl | inactive
CC(C)Nc1nc(Nc2ccc(C#N)cc2)c2sccc2n1 | inactive
CCCCNc1cc(C(=O)O)cc(S(N)(=O)=O)c1Oc1ccccc1 | inactive
CC[N+]1(CC)CC2=Cc3ccccc3CC2C1 (configuration not stated) | inactive
Cc1ccc2c(CN3CCN(S(=O)(=O)c4ccc(Cl)cc4)CC3)cc(=O)oc2c1C | inactive
C#Cc1ccc(NC(=O)C2(C)CCN2C(=O)c2cc(C)n(C)n2)cc1 (configuration not stated) | inactive
CCN1C(=O)c2cccc3c(N)ccc(c23)C1=O | inactive
Cn1c(NCc2ccccc2F)nc2cc(-c3ccsc3)sc2c1=O | inactive
Cc1cc2oc(=O)cc(-c3ccccc3)c2c(C)c1-c1ccc(O)cc1 | inactive
Nc1ccc(-c2c3ccc(=O)cc-3oc3cc(O)ccc23)cc1C(=O)O | inactive
COC(=O)CNc1cc(S(=O)(=O)N2CCCCC2)ccc1Oc1ccc(C(=O)OC)cc1 | inactive
COc1ccc(NC(=O)C(CC(=O)O)Cc2ccc(Cl)cc2)cc1 (configuration not stated) | inactive
COc1ccccc1CNC(=O)Cn1cnnn1 | inactive
COc1ccccc1/C=C/C=N/NC(=O)CCn1cnc2ccccc21 | inactive
C#Cc1ccc(C(=O)Nc2ccc(N3CCC(C)CC3)c(C(N)=O)c2)cc1 | inactive
Cc1ccc(OCC(=O)Nc2ccc3c(c2)ncn3C)cc1 | inactive
C[C@H]1CN([C@@H](C)CO)S(=O)(=O)c2ccc(C#Cc3ccccc3F)cc2O[C@H]1CN(C)C(=O)c1ccc2c(c1)OCO2 | inactive
COc1cc(/C=N/NC(=O)c2cc(-c3c(C)nn(-c4ccccc4)c3C)n[nH]2)ccc1O | inactive
COc1ccc(/C=N/NC(=O)c2cccnc2)cc1CSc1ccccn1 | inactive
CC#CCOCC1CNC(=O)O1 (configuration not stated) | inactive
CCCN1[C@H](C(=O)N2CCOCC2)[C@@H](CO)[C@@H]2Cn3c(ccc(/C=C/c4ccccc4)c3=O)[C@@H]21 | inactive
O=C(COC(=O)C1CCC1)Nc1cc(S(=O)(=O)N2CCOCC2)ccc1Cl | inactive
CCOc1ccc(S(=O)(=O)N2CCOCC2)cc1NC(=O)CSCC(=O)Nc1ccc(OC)cc1 | inactive

Compound | outcome
COC(=O)[C@H](CCSC)NC(=O)Cn1cc(C)c(=O)[nH]c1=O | inactive
COCOc1cccc(CN2CCC2(C)C(=O)Nc2ccc(C)c(O)c2)c1 (configuration not stated) | inactive
CCN(C(=O)CSc1nnc(C)n1-c1ccc(C)cc1)c1c(N)n(Cc2ccccc2)c(=O)[nH]c1=O | inactive
COc1ccc(S(=O)(=O)Nc2ccc3c(c2)C(=O)N([C@@H](C)CO)C[C@H](C)[C@H](CN(C)Cc2ccc(Cl)c(Cl)c2)OCCCC[C@@H](C)O3)cc1 | inactive
COc1ccc(NC(=O)N(C)C[C@H]2Oc3c(cccc3N(C)C)C(=O)N([C@H](C)CO)C[C@H]2C)cc1 | inactive
Cc1ccc(S(=O)(=O)Nc2ccc3c(c2)C(=O)N([C@@H](C)CO)C[C@H](C)[C@H](CN(C)S(=O)(=O)c2ccc(Cl)cc2)OCCCC[C@@H](C)O3)cc1 | inactive
Cc1ccc(N2CC(C(=O)N(C)CC(=O)Nc3ccc(Cl)c(C(F)(F)F)c3)CC2=O)cc1 (configuration not stated) | inactive
Cn1nc(C(=O)NNC(=O)CCOc2ccc(C(C)(C)C)cc2)c2ccccc2c1=O | inactive
COc1ccc(OCC(=O)NNC(=O)CCc2ccccc2)cc1 | inactive
O=c1cc(-c2ccccc2)[nH]c2ccc(F)cc12 | inactive
O=C(Nc1ccc(F)cc1)Nc1ccc(N2CCOCC2)c2nonc12 | inactive
COC(=O)c1ccc(C(=O)NC2CCCc3c2cnn3-c2ccc(C)c(C)c2)cc1 (configuration not stated) | inactive
O=C(N/N=C/c1ccccc1OC(F)F)c1cc(-c2ccncc2)nc2ccccc12 | inactive
O=C(CN1CCN(S(=O)(=O)c2ccc(F)c(Cl)c2)CC1)N1CCc2ccccc2C1 | inactive
Cc1ccc(C)c(NC(=O)CSc2nc3c(c(=O)n2C)SC(C)C3)c1 (configuration not stated) | inactive
COC(=O)c1c(-c2ccc(C)cc2)csc1NC(=O)c1c(-c2ccccc2)noc1C | inactive
Cc1ccc(NC(=O)c2c(C)noc2C)cc1S(=O)(=O)N1CCOCC1 | inactive
O=C(CSc1nc2ccccc2n1-c1ccccc1)Nc1ncc(Cl)cc1Cl | inactive
O=C(COc1ccc(F)cc1Cl)Nc1cccc(S(=O)(=O)N2CCCCCC2)c1 | inactive
O=S1(=O)CCN(C(CO)c2ccccc2)CC1 (configuration not stated) | inactive
COc1ccc(/C=C2\SC(=O)N(CCNC(=O)C3=COCCO3)C2=O)cc1 | inactive
CC1(c2ccc3ccccc3c2)CCC(=O)O1 (configuration not stated) | inactive

From PubChem BioAssay AID743395 (Broad Institute, 2014)
